# The supplement of paper PMC4166925
# ± gives the standard deviation of the averaged measurements. The full ranking holds about 33,000 sequences; the median of “E-score (dimensionless, -0.5 to 0.5)” is about -0.046, and the highest 2% start at about 0.36. For the sample, the highest values were picked, then their nearest neighbours and some sequences at random.
# Tested on: T1, SpTbr T-box DNA-binding domain (GST fusion)
# T1 sequence: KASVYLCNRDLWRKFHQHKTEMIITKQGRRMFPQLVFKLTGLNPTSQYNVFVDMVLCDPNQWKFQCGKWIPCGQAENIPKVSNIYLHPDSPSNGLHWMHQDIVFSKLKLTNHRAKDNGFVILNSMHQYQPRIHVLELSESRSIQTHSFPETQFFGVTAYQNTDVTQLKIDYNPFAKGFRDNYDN
# Assay: PBM E-score of 8-mer (E-score (dimensionless, -0.5 to 0.5)); Tbr is Tbrain of the sea star Patiria miniata (Pm) or the sea urchin Strongylocentrotus purpuratus (Sp); higher = stronger binding preference
# Conditions: the construct has about 5 more residues each side
# Method in brief: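 Primer extension turned Universal Agilent oligonucleotide arrays double-stranded. They were incubated with 200 nM protein in PBS (pH 7.5); the protein was a GST-fused Tbr T-box DNA-binding domain expressed in BL21 E. coli at 20 °C and purified on glutathione. Every ungapped 8-mer was scored from the scanned, quantified probe intensities, and the Universal PBM Analysis Suite gave each an enrichment E-score averaged over duplicate arrays.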
row,Sequence,PBM E-score of 8-mer
1,AAAGTGGT,0.00031 ± 0.043
2,CACGTTGC,0.101 ± 0.025
3,AAGAATGT,-0.0437 ± 0.045
4,CCCAAATC,-0.108 ± 0.11
5,AGCGAACC,0.0666 ± 0.08
6,AGCAGATA,-0.195 ± 0.043
7,CTATAGAG,-0.282 ± 0.072
8,CACAGGTG,0.453 ± 0.005
9,GGAGAACC,0.0265 ± 0.00056
10,CACCTCTC,0.421 ± 0.022
11,CCCCTAAG,-0.17 ± 0.067
12,ACACTGTA,0.172 ± 0.036
13,GCCCAATA,-0.142 ± 0.1
14,AGTTGTCC,-0.136 ± 0.07
15,ACACCGGT,0.246 ± 0.055
16,TCCACGGA,-0.0375 ± 0.11
17,AGGTGCTC,0.012 ± 0.081
18,ATCGCGAC,0.271 ± 0.036
19,CCGGTGTC,0.18 ± 0.047
20,ACGCGCGG,0.229 ± 0.028
21,CTCACTGC,0.0922 ± 0.076
22,CTCACACA,0.438 ± 0.0081
23,ATGTGTTC,0.111 ± 0.064
24,AGTGGCAA,0.305 ± 0.0085
25,CGTGTTGA,0.3014 ± 0.0019

row,Sequence,PBM E-score of 8-mer
1,GATCGAGA,0.00394 ± 0.097
2,CACCTTGC,0.389 ± 0.013
3,GATGCGCA,0.014 ± 0.028
4,GACCAAAA,-0.133 ± 0.0068
5,CGCGCGCC,0.173 ± 0.064
6,CTTACGCA,0.0993 ± 0.0077
7,CGCACAGC,0.122 ± 0.012
8,CAAGTTCG,0.0356 ± 0.0073
9,CCAACTCC,-0.0214 ± 0.0039
10,TGGTGTAA,0.292 ± 0.059
11,CCTCAGAC,-0.204 ± 0.031
12,ACGGTGTA,0.137 ± 0.026
13,CCGCCACA,0.157 ± 0.021
14,GGTGACGA,0.418 ± 0.018
15,GTCGAGCA,0.0707 ± 0.028
16,TCTGTTAA,0.131 ± 0.02
17,GGGTGCAA,0.271 ± 0.017
18,ATCGTTGC,-0.00439 ± 0.021
19,TCACGCGA,0.3949 ± 0.0026
20,ATCGCCTC,0.169 ± 0.061
21,AACACGTT,0.367 ± 0.044
22,CAGTGTAA,0.0331 ± 0.071
23,TCCTCACA,0.3492 ± 0.0024
24,GTGATAAC,0.395 ± 0.0074
25,CGAGAGTA,0.0304 ± 0.018

row,Sequence,PBM E-score of 8-mer
1,CCGTGTGC,0.0129 ± 0.03
2,AGATCTCA,0.098 ± 0.054
3,ACACATCT,0.31 ± 0.029
4,AAACCTCG,0.0284 ± 0.048
5,GACAATGA,0.176 ± 0.0013
6,ATCAAGAA,-0.219 ± 0.094
7,CGCTACCA,0.271 ± 0.0082
8,CCCGACAA,0.154 ± 0.02
9,ACTCGCAG,0.0332 ± 0.026
10,TGAGCGCA,0.00286 ± 0.049
11,GATGACCC,0.12 ± 0.0038
12,ATTTGGCG,0.118 ± 0.03
13,CGTTAACG,0.372 ± 0.0041
14,AGACGACT,-0.202 ± 0.093
15,GACACCTC,0.479 ± 0.009
16,CCACACCG,0.226 ± 0.071
17,GACCTCTC,-0.153 ± 0.016
18,ATGTGTCA,0.4671 ± 0.00078
19,CAGTTCTC,0.143 ± 0.053
20,CGTGAGAC,0.2491 ± 0.0021
21,CCACATTC,0.14 ± 0.06
22,CGTTCGCA,0.411 ± 0.0075
23,GCTCATAC,-0.0299 ± 0.01
24,AACCTGAC,0.121 ± 0.003
25,CCGAACGC,-0.0118 ± 0.08

row,Sequence,PBM E-score of 8-mer
1,GGCCACAC,0.3886 ± 0.00083
2,CGACCTGC,0.177 ± 0.026
3,AATCTGAT,-0.25 ± 0.015
4,GGTCGATA,0.0927 ± 0.012
5,CACACCAG,0.386 ± 0.036
6,GGCGCGAC,0.369 ± 0.017
7,GGTGAGAA,0.4745 ± 0.0016
8,CTTTGCAA,0.0361 ± 0.021
9,AACCCCGC,0.136 ± 0.034
10,AGGTGGTA,0.405 ± 0.011
11,ATGTGATA,0.254 ± 0.024
12,AAGCGCGG,0.136 ± 0.063
13,CCACGGGC,-0.227 ± 0.019
14,GGAATGCC,-0.187 ± 0.06
15,CACCCCCC,0.184 ± 0.003
16,ATGTGAGA,0.414 ± 0.018
17,CGAGCACA,-0.0373 ± 0.063
18,CATCTGTA,-0.0572 ± 0.038
19,CCGCACCA,0.186 ± 0.032
20,ACCCCCTC,-0.0672 ± 0.037
21,AGTCCAGG,-0.396 ± 0.039
22,GATAACAC,0.414 ± 0.022
23,AACACATG,0.336 ± 0.046
24,TGCACCCA,-0.00634 ± 0.056
25,ACTAGGCA,-0.204 ± 0.036

row,Sequence,PBM E-score of 8-mer
1,CCTAACTC,-0.0227 ± 0.032
2,AGCACCCT,0.202 ± 0.025
3,CTGACAGC,0.318 ± 0.0042
4,CACAGACC,-0.0948 ± 0.053
5,GCGCGACA,0.3438 ± 0.0009
6,TACACCCA,0.105 ± 0.011
7,AGAGCAAT,-0.132 ± 0.0051
8,GACTCGAC,-0.0494 ± 0.0017
9,CTCTTCAC,0.292 ± 0.018
10,AGCGTTAA,0.36 ± 0.025
11,CATGTGAG,0.137 ± 0.0055
12,AGTGTTAG,0.3895 ± 0.00056
13,GCACTCCC,0.128 ± 0.051
14,CCAGTATC,-0.199 ± 0.063
15,CAAGGTGG,0.311 ± 0.015
16,CGCCACAC,0.3647 ± 0.0013
17,AACCTGCG,0.0936 ± 0.029
18,CGGTAGCA,0.276 ± 0.031
19,CGTTGACC,0.0141 ± 0.0079
20,AATAGCAA,0.151 ± 0.019
21,ACATAGGT,0.221 ± 0.02
22,CCAAAGGA,-0.262 ± 0.032
23,AAAAGGTC,-0.00656 ± 0.018
24,AAAAGGTG,0.41 ± 0.0094
25,AGAGTGTA,0.0671 ± 0.0042

row,Sequence,PBM E-score of 8-mer
1,CAGACAAA,-0.0589 ± 0.033
2,AGTTGTCA,0.393 ± 0.016
3,CTCAAAAG,-0.147 ± 0.012
4,AACACCAC,0.344 ± 0.015
5,CGCTACAA,0.107 ± 0.069
6,GTGGTGCA,0.0312 ± 0.0088
7,GCTTGCTA,-0.156 ± 0.02
8,GCATTCTA,-0.293 ± 0.06
9,GCGACACC,0.432 ± 0.021
10,GCAATACA,-0.0823 ± 0.031
11,CTTACTCC,-0.125 ± 0.049
12,TACCTCTA,-0.164 ± 0.002
13,ACGTGAGG,0.196 ± 0.024
14,CACCCCTA,0.212 ± 0.022
15,TGTGCGAA,0.458 ± 0.0092
16,AATCGCAC,0.4074 ± 0.00091
17,ATGCGAGA,0.172 ± 0.017
18,AGTAGAAT,-0.219 ± 0.017
19,TCTCACCA,0.372 ± 0.011
20,ACCTGCCT,0.00297 ± 0.084
21,CACTCGGC,0.143 ± 0.021
22,TTCGCGAA,0.3584 ± 0.0003
23,AAAGTGAT,0.205 ± 0.0065
24,CTCTCACC,0.38 ± 0.021
25,CATATCGA,-0.154 ± 0.056

row,Sequence,PBM E-score of 8-mer
1,ACTGTGAT,0.242 ± 0.0029
2,TATTTGAA,-0.214 ± 0.013
3,TCGTGACA,0.325 ± 0.0037
4,GTCGCACA,0.3754 ± 0.0036
5,TATGAACA,-0.0802 ± 0.022
6,GAACTTGA,-0.0691 ± 0.0032
7,CGATGCAG,-0.164 ± 0.022
8,GGTCTCGA,-0.115 ± 0.014
9,CCACAACC,0.113 ± 0.015
10,ACCAACAC,0.273 ± 0.0089
11,ATGTGACG,0.285 ± 0.026
12,CAGTGCTC,0.0319 ± 0.0026
13,ATCACACG,0.417 ± 0.027
14,GCACGCCA,0.0542 ± 0.013
15,ACTAAATA,-0.131 ± 0.019
16,AACTAGGG,0.0057 ± 0.046
17,GGAGCTGA,-0.203 ± 0.042
18,GCGAGAAA,0.342 ± 0.0013
19,CGTGAAAA,0.329 ± 0.069
20,ACCTGTGA,0.3985 ± 0.0028
21,GTGTGTCA,0.346 ± 0.0092
22,CCGACCCG,-0.073 ± 0.13
23,AAACCTCT,-0.292 ± 0.061
